# Laboratory results taken from PubChem BioAssay (NCI).
# Values joined by “and” are separate entries in the source; they are usually repeats but may differ in a detail not shown here. Equal values may be shown once. This is part of a sample that, as a whole, favours compounds with a hit. Of some 83,000 tested, about 20% had one in any assay.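 Note: values are percent growth. 100 is the growth of untreated cells, values between 100 and 0 indicate rising inhibition; between -100 and 0 indicates cell death.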 Unmarked numbers belong to inactive results. Active and inactive are the calls of the source. How the source made its calls: active means growth percent below 10; inactive means the rest.
# How the values were obtained:
# Assay in all cases: NCI-60 one-dose screen, 48 h (100 = growth as untreated, 0 = no growth, -100 = all killed)
# [1] = system: HT29 colon; conditions: 10 µM unless noted
# [2] = system: SNB-75 CNS; conditions: 10 µM unless noted
# [3] = system: SNB-19 CNS; conditions: 10 µM unless noted
# [4] = system: U251 CNS; conditions: 10 µM unless noted
# [5] = system: PC-3 prostate; conditions: 10 µM unless noted
# [6] = system: SK-MEL-5 melanoma; conditions: 10 µM unless noted
# [7] = system: UACC-62 melanoma
# [8] = system: LOX IMVI melanoma; conditions: 10 µM unless noted
# [9] = system: SK-MEL-28 melanoma; conditions: 10 µM unless noted
# [10] = system: SK-MEL-2 melanoma; conditions: 10 µM unless noted
# [11] = system: EKVX NSCLC; conditions: 10 µM unless noted
# [12] = system: SN12C renal; conditions: 10 µM unless noted
# [13] = system: UO-31 renal; conditions: 10 µM unless noted
# [14] = system: TK-10 renal
# [15] = system: ACHN renal; conditions: 10 µM unless noted
# [16] = system: CAKI-1 renal; conditions: 10 µM unless noted
# [17] = system: A498 renal; conditions: 10 µM unless noted
# [18] = system: CCRF-CEM leukemia; conditions: 10 µM unless noted
# [19] = system: MOLT-4 leukemia; conditions: 10 µM unless noted
# [20] = system: SR leukemia; conditions: 10 µM unless noted
smiles,measurement,setting,value
Cc1nn(-c2ccccc2)c2nc(Cl)c(/C=C/C(=O)c3ccccc3)c(-c3ccccc3)c12,growth,[1],103%
same,growth,[2],89.4%
same,growth,[3],98.9%
same,growth,[4],104%
same,growth,[5],101%
same,growth,[6],96.3%
same,growth,[7]; 10 µM unless noted,102%
same,growth,[8],96.1%
same,growth,[9],109%
same,growth,[10],96.4%
same,growth,[11],107%
same,growth,[12],102%
same,growth,[13],82.4%
same,growth,[14]; 10 µM unless noted,121%
same,growth,[15],104%
same,growth,[16],97.8%
same,growth,[17],112%
COC(=O)[C@]1(C(C)C)N[C@H](c2cn(-c3ccccc3)nc2-c2ccccc2)[C@@H]2C(=O)N(c3ccc(Cl)cc3)C(=O)[C@@H]21,growth,[1],98.1%
same,growth,[2],86.1%
same,growth,[3],99.1%
same,growth,[4],97.4%
same,growth,[5],89.9%
same,growth,[6],101%
same,growth,[7]; 10 µM unless noted,101%
same,growth,[8],92.1%
same,growth,[9],114%
same,growth,[10],86.9%
same,growth,[11],102%
same,growth,[12],97.3%
same,growth,[13],59.5%
same,growth,[14]; 10 µM unless noted,113%
same,growth,[15],93.9%
same,growth,[16],77.5%
same,growth,[17],107%
C[n+]1ccc(Nc2ccc(NC(=O)c3ccc(Nc4cc[n+](C)c5ccc(N)cc45)cc3)cc2)cc1,growth,[1],96.9%
same,growth,[2],97.2%
same,growth,[3],100%
same,growth,[4],92%
same,growth,[5],90.1%
same,growth,[6],90.4%
same,growth,[7]; 10 µM unless noted,89.2%
same,growth,[8],103%
same,growth,[9],116%
same,growth,[10],71.5%
same,growth,[11],93.9%
same,growth,[12],88.4%
same,growth,[13],75.7%
same,growth,[14]; 10 µM unless noted,108%
same,growth,[15],100%
same,growth,[16],94.5%
same,growth,[17],93.9%
same,growth,[18],98%
same,growth,[19],97.5%
same,growth,[20],93.2%
c1ccc2c(c1)[nH]c1c2cc[n+]2cc3c(cc12)CCCC3,growth,[1],18.5%
same,growth,[2],77.3%
same,growth,[3],35.1%
same,growth,[4],16.3%
same,growth,[5],22.8%
same,growth,[6],18.3%
same,growth,[7]; 10 µM,29.6%
same,growth,[7]; 100 µM,-23.2% (active) and -48.3% (active)
same,growth,[8],19.5%
same,growth,[9],32.7%
same,growth,[10],-8.25% (active)
same,growth,[12],24.5%
same,growth,[13],82.1%
same,growth,[14]; 10 µM,69.2%
same,growth,[14]; 100 µM,-97.9% (active) and -92.5% (active)
same,growth,[15],66.2%
same,growth,[17],97.3%
same,growth,[18],1.33% (active)
same,growth,[19],2.41% (active)
same,growth,[20],10.6%
Cc1nn(-c2ccccc2)c(Cl)c1C(CC(=O)c1ccc(Cl)cc1)CC(=O)c1ccc(Cl)cc1,growth,[1],77%
same,growth,[2],86.8%
same,growth,[3],82.4%
same,growth,[4],82.2%
same,growth,[5],73.1%
same,growth,[6],89.7%
same,growth,[7]; 10 µM unless noted,82.4%
same,growth,[8],81.8%
same,growth,[9],112%
same,growth,[10],89.1%
same,growth,[11],94.8%
same,growth,[12],85.2%
same,growth,[13],76.7%
same,growth,[14]; 10 µM unless noted,104%
same,growth,[15],88.4%
same,growth,[17],66.9%
Nc1ccccc1-c1ccc([N+](=O)[O-])cc1,growth,[1],78.1%
same,growth,[2],71.9%
same,growth,[3],67.3%
same,growth,[4],67.4%
same,growth,[5],38.9%
same,growth,[6],34.8%
same,growth,[7]; 10 µM unless noted,24.9%
same,growth,[8],54.7%
same,growth,[9],88.4%
same,growth,[10],24.3%
same,growth,[11],74.6%
same,growth,[12],60.3%
same,growth,[13],43.3%
same,growth,[14]; 10 µM unless noted,72.7%
same,growth,[15],46.1%
same,growth,[16],30.3%
same,growth,[17],75.9%
same,growth,[18],24.6%
same,growth,[19],30.5%
same,growth,[20],34.8%
CCC(CC)NCCCCCNc1cc(OC)cc2cccnc12,growth,[1],77.3%
same,growth,[2],73.4%
same,growth,[3],91.1%
same,growth,[4],86.5%
same,growth,[5],97.3%
same,growth,[6],95.4%
same,growth,[7]; 10 µM unless noted,94.4%
same,growth,[8],86.3%
same,growth,[9],108%
same,growth,[10],79.8%
same,growth,[11],104%
same,growth,[12],87.2%
same,growth,[13],71.2%
same,growth,[14]; 10 µM unless noted,83.5%
same,growth,[15],94.8%
same,growth,[16],97.2%
same,growth,[17],72.7%
same,growth,[18],114%
same,growth,[19],98.1%
same,growth,[20],109%
CC1CC(C)/C(=N/NC(N)=O)C(C(O)CC2CCC(=O)NC2=O)C1 (configuration not stated),growth,[1],35.8%
same,growth,[2],57.7%
same,growth,[3],31.4%
same,growth,[4],35.1%
same,growth,[5],40.6%
same,growth,[6],31.7%
same,growth,[7]; 10 µM unless noted,46.3%
same,growth,[8],27.3%
same,growth,[9],37%
same,growth,[10],33.8%
same,growth,[11],33.6%
same,growth,[12],18.9%
same,growth,[13],15.9%
same,growth,[14]; 10 µM unless noted,53.9%
same,growth,[16],35.5%
same,growth,[17],71.1%
same,growth,[18],15.6%
same,growth,[19],23%
same,growth,[20],48.5%
COc1ccc2c(c1)nc(N)c1c3cc(OC)c(OC)cc3cn21,growth,[1],9.28% (active)
same,growth,[2],57.1%
same,growth,[3],62.2%
same,growth,[4],30.6%
same,growth,[5],53.1%
same,growth,[6],34.1%
same,growth,[7]; 10 µM unless noted,22.1%
same,growth,[8],53.2%
same,growth,[9],57.5%
same,growth,[10],47.7%
same,growth,[11],73.1%
same,growth,[12],56.4%
same,growth,[13],49.8%
same,growth,[14]; 10 µM unless noted,48.9%
same,growth,[15],46.4%
same,growth,[16],28.5%
same,growth,[17],35.9%
same,growth,[19],76.4%
CCOc1ccccc1C(=O)OCC(=O)Nc1cccc(S(=O)(=O)N(C)C)c1,growth,[1],98.6%
same,growth,[2],82.7%
same,growth,[3],83.5%
same,growth,[4],105%
same,growth,[5],107%
same,growth,[6],97.4%
same,growth,[7]; 10 µM unless noted,94.5%
same,growth,[8],101%
same,growth,[9],104%
same,growth,[10],94.2%
same,growth,[11],104%
same,growth,[12],103%
same,growth,[13],79%
same,growth,[14]; 10 µM unless noted,169%
same,growth,[15],121%
same,growth,[16],95.2%
same,growth,[17],118%
same,growth,[18],169%
same,growth,[20],105%
O=C(/C=C/c1ccccc1)CC(c1ccccc1)N1CCOCC1 (configuration not stated),growth,[1],-39.3% (active)
same,growth,[2],105%
same,growth,[3],71.8%
same,growth,[4],0.707% (active)
same,growth,[5],89%
same,growth,[6],98.9%
same,growth,[7]; 10 µM unless noted,85.4%
same,growth,[8],-92% (active)
same,growth,[9],107%
same,growth,[10],-24.5% (active)
same,growth,[11],117%
same,growth,[12],94.5%
same,growth,[13],61.3%
same,growth,[14]; 10 µM unless noted,77%
same,growth,[15],87.8%
same,growth,[16],103%
same,growth,[19],78.4%
same,growth,[20],-7.57% (active)
Cc1nc(N)[nH]c(=O)c1C,growth,[1],107%
same,growth,[2],99.4%
same,growth,[3],95.4%
same,growth,[4],95.4%
same,growth,[5],117%
same,growth,[6],108%
same,growth,[7]; 10 µM unless noted,91.1%
same,growth,[8],102%
same,growth,[9],120%
same,growth,[10],-10.2% (active)
same,growth,[11],100%
same,growth,[12],87.4%
same,growth,[13],107%
same,growth,[14]; 10 µM unless noted,137%
same,growth,[15],111%
same,growth,[17],216%
same,growth,[18],94.7%
same,growth,[19],150%
same,growth,[20],92.2%
Cc1ccc(NC(=O)COC(=O)c2ccc(S(=O)(=O)N3CCCCCC3)cc2)cc1,growth,[1],106%
same,growth,[2],94.7%
same,growth,[3],33.4%
same,growth,[4],104%
same,growth,[5],93.6%
same,growth,[6],104%
same,growth,[7]; 10 µM unless noted,95%
same,growth,[8],97.1%
same,growth,[9],119%
same,growth,[10],144%
same,growth,[11],111%
same,growth,[12],98.7%
same,growth,[13],85.8%
same,growth,[14]; 10 µM unless noted,178%
same,growth,[15],107%
same,growth,[16],108%
same,growth,[17],128%
same,growth,[19],127%
same,growth,[20],131%
O=[P@@]1(c2ccccc2)O[C@H](COCc2ccccc2)[C@@H](OCc2ccccc2)[C@H](OCc2ccccc2)[C@H]1NCc1ccccc1,growth,[1],10.9%
same,growth,[2],27.9%
same,growth,[3],33.9%
same,growth,[4],20.9%
same,growth,[5],10.5%
same,growth,[6],38%
same,growth,[7]; 10 µM unless noted,24%
same,growth,[8],5.71% (active)
same,growth,[9],49.2%
same,growth,[10],29.5%
same,growth,[11],17.6%
same,growth,[12],-39.4% (active)
same,growth,[13],-7.83% (active)
same,growth,[14]; 10 µM unless noted,13.5%
same,growth,[15],10%
same,growth,[18],15.9%
same,growth,[19],0.343% (active)
same,growth,[20],-2.72% (active)
O=C1Cc2cc(CCn3cncn3)c(Cl)cc2N1,growth,[1],97.1%
same,growth,[2],63.6%
same,growth,[3],74.4%
same,growth,[4],73.4%
same,growth,[5],86.4%
same,growth,[6],40.1%
same,growth,[7]; 10 µM unless noted,68.2%
same,growth,[8],81%
same,growth,[9],67.2%
same,growth,[10],71.3%
same,growth,[11],29.5%
same,growth,[12],55.8%
same,growth,[13],66%
same,growth,[14]; 10 µM unless noted,122%
same,growth,[16],60%
same,growth,[17],47.1%
O=NC1CC=CCC1c1ccccc1 (configuration not stated),growth,[1],100%
same,growth,[2],93.5%
same,growth,[3],109%
same,growth,[4],105%
same,growth,[5],94%
same,growth,[6],108%
same,growth,[7]; 10 µM unless noted,100%
same,growth,[8],104%
same,growth,[9],114%
same,growth,[10],108%
same,growth,[11],101%
same,growth,[12],108%
same,growth,[13],84.2%
same,growth,[14]; 10 µM unless noted,103%
same,growth,[15],93.9%
same,growth,[18],111%
same,growth,[19],102%
same,growth,[20],101%
Cn1cc(-c2csc(-c3cn(C)c4ncccc34)n2)c2cccnc21,growth,[1],98.7%
same,growth,[2],75.7%
same,growth,[3],94%
same,growth,[4],96%
same,growth,[5],86.9%
same,growth,[6],84.9%
same,growth,[7]; 10 µM unless noted,79.4%
same,growth,[8],95%
same,growth,[9],101%
same,growth,[10],107%
same,growth,[11],86.6%
same,growth,[12],93.1%
same,growth,[13],91.9%
same,growth,[14]; 10 µM unless noted,92.2%
same,growth,[15],99.7%
same,growth,[17],76.1%
same,growth,[18],87.3%
same,growth,[19],95.7%
